Common to all, as to assay: NCI-60 one-dose screen, 48 h (100 = growth as untreated, 0 = no growth, -100 = all killed)
In test [1] the test system is 786-0 renal. Particulars: 10 µM.
Test [2] relates to K-562 leukemia. The conditions noted are these: 10 µM.
Test [3] concerns MALME-3M melanoma. The conditions noted are these: 10 µM.
In test [4] the test system is RXF 393 renal. The conditions noted are these: 10 µM.
In test [5] the test system is EKVX NSCLC. The conditions noted are these: 10 µM.
The test system of test [6] is SN12C renal. Particulars: 10 µM.
The subject of test [7] is UO-31 renal. Particulars: 10 µM.
Test [8] deals with TK-10 renal. Particulars: 10 µM.
Test [9] has as its system ACHN renal. The conditions noted are these: 10 µM.
Test [10] relates to CAKI-1 renal. Particulars: 10 µM.
Test [11] has as its system CCRF-CEM leukemia. The conditions noted are these: 10 µM.
The test system of test [12] is OVCAR-8 ovarian. The conditions noted are these: 10 µM.
Test [13] deals with OVCAR-5 ovarian. Particulars: 10 µM.
Test [14] has as its system OVCAR-4 ovarian. The conditions noted are these: 10 µM.
Test [15] relates to SK-OV-3 ovarian. Particulars: 10 µM.
For test [16], the system named is OVCAR-3 ovarian. Particulars: 10 µM.
In test [17] the test system is NCI/ADR-RES ovarian. The conditions noted are these: 10 µM.
For test [18], the system named is BT-549 breast. Particulars: 10 µM.
Test [19] deals with MCF7 breast. Particulars: 10 µM.
Test [20] has as its system MDA-MB-468 breast. The conditions noted are these: 10 µM unless noted.

Compounds without any hit were thinned out: in the full panel of roughly 83,000, 20% have a hit.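 Results are percent growth after 48 hours of single-concentration exposure. 100 means growth as in untreated cells, lower positive values show inhibition; negative values down to -100 show cell death.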 Unmarked numbers belong to inactive results. The source made the active and inactive calls. Rule for the calls: active = growth percent below 10; inactive = the rest.

For the compound `CC12CCC3(CCC(=O)NCCCNc4ccnc5cc(Cl)ccc45)[C@@](C)(OO[C@]3(C)O1)O2`, the growth in [1] is -22.7% (active); in test [2], 14.4%; in test [3], 17.5%; in [4], -47.1% (active); in [5] it was 4.65% (active); in test [6], -15.1% (active). Besides, the growth in [7] is -50.1% (active); in test [8], -17.8% (active); in test [9], -10.1% (active); in test [10], -25% (active); in test [11] it was 3.78% (active); in test [12], -1.11% (active). Moreover, the growth in [13] is 4.68% (active); in test [14] it was 33.1%; in [15] it was 13.1%; in test [16] it was 30.8%; in [17], -14.7% (active); in test [18], -7.38% (active). The growth is 9.36% (active) in test [19] and -38.3% (active) in [20].
As for `COc1ccc2cc([C@H](C)C(=O)[Se]CCC#N)ccc2c1`, the growth in test [1] is -83.9% (active); in test [2], 4.12% (active); in test [3] it was -44.7% (active); in [4] it was -82.3% (active); in [5] it was -83.7% (active); in test [6], -16.8% (active). In addition, the growth is -71.2% (active) in [7]; -90.4% (active) in [8]; -50% (active) in [9]; -94% (active) in [10]; 7.91% (active) in test [11]; -82.9% (active) in test [12]. Besides, the growth in test [13] is -31.8% (active); in test [14], -44.3% (active); in [15], -70.6% (active); in test [16] it was -61% (active); in test [17], -14.4% (active); in test [18], -8.75% (active). The results for the growth in [19] and in [20] were -8.25% (active) and -56.6% (active), respectively.
`O=C(/C=C/c1ccc(Cl)cc1Cl)c1nc2ccccc2n1Cc1ccc(Br)cc1`: the growth in test [1] was 32.6%; in test [2] it was 53.5%; in test [3], 84%; in [4] it was 58.2%; in test [5], 61.6%; in [6], 75.7%. Also, the growth is 50.9% in test [7]; 99.8% in test [8]; 71.3% in [9]; 65.1% in test [10]; 5.89% (active) in test [11]; 80.6% in [12]. The growth in test [13] is 98%; in [14], 73.7%; in [15], 92.9%; in test [16], 68.4%; in test [17], 82.1%; in test [18], 59.2%. Also, the growth in test [19] was 17.1%; in test [20], 48.9%.
For `C=CCN=C([Se])NC(=O)c1ccc2c(c1)OCO2`, the growth in test [1] was 85.8%; in [2] it was 107%; in [3], 110%; in test [4] it was 128%; in [5], 73.5%; in [6] it was 81.5%. For the same compound, the growth in [7] is 115%; in test [8] it was 120%; in test [9], 111%; in [10] it was 118%; in [11], 87.1%; in test [12], 61.1%. In addition, the growth in test [13] was 117%; in test [14] it was 108%; in test [15], 45.1%; in test [16], 112%; in test [17], 60.3%; in test [18], 104%. Further, the growth in [19] is 102%; in test [20] it was 110%.
Turning to `CC[C@]12C=CCN3CC[C@@]4(c5ccc(OC)cc5N(C)[C@H]4[C@@](O)(C(=O)OC)[C@@H]1OC(=O)CCC[P+](c1ccc(C)cc1)(c1ccc(C)cc1)c1ccc(C)cc1)[C@@H]32`, the growth in test [1] is -88% (active); in [2], -13.4% (active); in test [3], -94.4% (active); in test [4], -82.8% (active); in test [5] it was -94.7% (active); in [6], -88.1% (active). In addition, the growth in test [7] is -97.4% (active); in test [8] it was -88.5% (active); in test [9] it was -97.8% (active); in test [10] it was -95.3% (active); in test [11], -67% (active); in test [12], -85% (active). The growth in test [13] was -95.9% (active); in [14], -73.5% (active); in [15], -81% (active); in [16], -61.9% (active); in test [17], 18.1%; in [18], -96.9% (active). In addition, the growth is -76.3% (active) in [19] and -92.1% (active) in [20].
In the case of `O=C(/C=C/c1ccco1)c1nc2ccccc2n1Cc1ccc(Br)cc1`, the growth in [1] was 23%; in test [2] it was 7% (active); in test [3] it was 44.2%; in test [4], -1.81% (active); in test [5], 17.8%; in test [6], 43.4%. Moreover, the growth is 34.4% in test [7]; 77.1% in test [8]; 48.7% in test [9]; 47.5% in test [10]; -6.79% (active) in test [11]; 46.7% in test [12]. Further, the growth was 57% in test [13]; 46.5% in test [14]; 103% in [15]; 22% in test [16]; 25.7% in [17]; 6.02% (active) in test [18]. Also, the figures for the growth in test [19] and in test [20] were 2.72% (active) and -14.5% (active), respectively.
Turning to `COC(=O)c1ccc(-n2cc(CCCN(CCNc3ccnc4cc(Cl)ccc34)C(=O)CCC(=O)O[C@@H]3O[C@@H]4OC5(C)CC[C@H]6[C@H](C)CC[C@@H]([C@H]3C)[C@@]46OO5)nn2)cc1`, the growth in test [1] was 52.4%; in [2], 5.64% (active); in [3], -61.5% (active); in [4], 34.2%; in test [5], 49.4%; in test [6], 44%. In addition, the growth was 19.6% in test [7]; 60.5% in [8]; 36.3% in test [9]; 44.5% in test [10]; 15.9% in test [11]; 20.9% in test [12]. Also, the growth in test [13] is 49.2%; in [14], 46.2%; in test [15], 85.6%; in test [16] it was 43.4%; in test [17], 11.4%; in [18] it was 43.2%. Moreover, the growth was -49.6% (active) in [19] and 33.3% in [20].

Values taken from PubChem BioAssay (NCI).
